Several values for one entry are separate records, joined by “and”; a condition that tells them apart may be missing. Equal entries are not always repeated. Screen size: about 5,500 compounds; about 2,000 (36%) were called active. Another 18% or so got no clear call; they are omitted. No stated cut-off is given here; in the data, active means normalized growth mostly below about 0.91 (no sharp cut-off); inconclusive means no clear call, values can overlap the other calls; inactive means mostly above about 0.92. Some of the results follow.
Test: chemical genetic growth profiling, strain panel (AID 1159580);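 further: tested at 20 µM; growth read once vehicle control cultures reached saturation at 30 °C; 1 = growth at the plate median or of vehicle wells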
Details: S. cerevisiae deletion strains, growth OD

Measured: normalized growth

NS(=O)(=O)c1cc2c(cc1C(F)(F)F)NC(Cc1ccccc1)NS2(=O)=O (stereo not drawn)
inactive: locus YAL021C, strain ccr4, stronger effect = lower value 1 | locus YAL026C, strain drs2, stronger effect = lower value 0.979 | locus YAL030W, strain snc1, stronger effect = lower value 0.989 | locus YBL061C, strain skt5, stronger effect = lower value 0.986 | locus YBR009C, strain hhf1, stronger effect = lower value 0.988 | locus YBR021W, strain FUR4, stronger effect = lower value 1.02 | locus YBR023C, strain chs3, stronger effect = lower value 0.992 | locus YBR171W, strain sec66, stronger effect = lower value 0.981 | locus YBR229C, strain ROT2, stronger effect = lower value 1 | locus YBR231C, strain swc5, stronger effect = lower value 0.986 | locus YBR279W, strain paf1, stronger effect = lower value 1 | locus YCL011C, strain gbp2, stronger effect = lower value 0.973 | locus YCL016C, strain dcc1, stronger effect = lower value 0.988 | locus YCL029C, strain bik1, stronger effect = lower value 1.01 | locus YCL061C, strain MRC1, stronger effect = lower value 0.991 | locus YCL069W, strain vba3, stronger effect = lower value 1 | locus YCR088W, strain abp1, stronger effect = lower value 0.993 | locus YDL005C, strain med2, stronger effect = lower value 0.991 | locus YDL035C, strain GPR1, stronger effect = lower value 1.02 | locus YDL040C, strain nat1, stronger effect = lower value 1.01 | locus YDL074C, strain BRE1, stronger effect = lower value 0.969 | locus YDL101C, strain DUN1, stronger effect = lower value 1 | locus YDL134C, strain PPH21, stronger effect = lower value 1.02 | locus YDL185W, strain tfp1, stronger effect = lower value 1.01 | locus YDL192W, strain arf1, stronger effect = lower value 1.01 | locus YDR001C, strain nth1, stronger effect = lower value 0.98 | locus YDR069C, strain doa4, stronger effect = lower value 0.997 | locus YDR101C, strain arx1, stronger effect = lower value 0.985 | locus YDR137W, strain rgp1, stronger effect = lower value 0.977 | locus YDR159W, strain sac3, stronger effect = lower value 0.991 | locus YDR162C, strain NBP2, stronger effect = lower value 1.01 | locus YDR195W, strain ref2 0.983 | locus YDR297W, strain sur2, stronger effect = lower value 0.986 | locus YDR318W, strain mcm21, stronger effect = lower value 1.01 | locus YDR334W, strain swr1, stronger effect = lower value 0.953 | locus YDR335W, strain msn5, stronger effect = lower value 0.991 | locus YDR388W, stronger effect = lower value 1.01 | locus YDR392W, strain spt3, stronger effect = lower value 0.943 | locus YDR502C, strain sam2, stronger effect = lower value 0.996 | locus YEL003W, strain gim4, stronger effect = lower value 0.983 | locus YEL037C, strain rad23, stronger effect = lower value 0.984 | locus YEL061C, strain CIN8 (second series), stronger effect = lower value 0.989 | locus YEL061C, strain CIN8, stronger effect = lower value 1 | locus YER015W, strain faa2, stronger effect = lower value 0.992 | locus YER016W, strain bim1, stronger effect = lower value 0.992 | locus YER110C, stronger effect = lower value 1.02 | locus YER111C, strain swi4, stronger effect = lower value 0.999 | locus YER155C, strain BEM2 (second series), stronger effect = lower value 0.974 | locus YER155C, strain BEM2, stronger effect = lower value 0.999 | locus YER167W, strain BCK2, stronger effect = lower value 1.01 | locus YFR010W, strain ubp6, stronger effect = lower value 0.971 | locus YGL078C, strain dbp3, stronger effect = lower value 0.995 | locus YGL086W, strain mad1, stronger effect = lower value 0.99 | locus YGL167C, strain pmr1, stronger effect = lower value 0.989 | locus YGL173C, strain kem1, stronger effect = lower value 0.981 | locus YGL227W, strain vid30, stronger effect = lower value 1 | locus YGL240W, strain doc1, stronger effect = lower value 0.984 | locus YGL248W, strain PDE1, stronger effect = lower value 0.999 | locus YGL253W, strain hxk2, stronger effect = lower value 0.998 | locus YGR135W, strain pre9, stronger effect = lower value 1.04 | locus YGR229C, strain SMI1, stronger effect = lower value 1 | locus YGR252W, strain gcn5, stronger effect = lower value 1.01 | locus YHR013C, strain ard1, stronger effect = lower value 0.967 | locus YHR027C, strain rpn1, stronger effect = lower value 0.971 | locus YHR030C, strain SLT2, stronger effect = lower value 1 and 0.973 | locus YHR079C, strain IRE1 (second series), stronger effect = lower value 1.01 | locus YHR079C, strain IRE1, stronger effect = lower value 0.98 | locus YHR094C, strain hxt1, stronger effect = lower value 1.01 | locus YHR129C, strain ARP1, stronger effect = lower value 1.01 | locus YHR142W, strain chs7, stronger effect = lower value 0.96 | locus YHR200W, strain rpn10, stronger effect = lower value 1.01 | locus YIL066C, strain RNR3, stronger effect = lower value 0.999 | locus YIL073C, strain SPO22, stronger effect = lower value 1.05 | locus YIL125W, strain kgd1, stronger effect = lower value 0.999 | locus YIR030C, strain dcg1, stronger effect = lower value 1.01 | locus YJL092W, strain hpr5, stronger effect = lower value 1 | locus YJL095W, strain BCK1 (second series), stronger effect = lower value 0.997 | locus YJL095W, strain BCK1, stronger effect = lower value 0.97 and 0.978 | locus YJL115W, strain asf1, stronger effect = lower value 0.966 | locus YJL129C, strain trk1, stronger effect = lower value 1 | locus YJL134W, strain LCB3, stronger effect = lower value 1 | locus YJL154C, strain vps35, stronger effect = lower value 0.985 | locus YJL164C, strain tpk1, stronger effect = lower value 0.984 | locus YJL166W, strain qcr8, stronger effect = lower value 0.97 | locus YJL168C, strain set2, stronger effect = lower value 1.01 | locus YJL187C, strain SWE1 (second series), stronger effect = lower value 0.984 | locus YJL187C, strain SWE1, stronger effect = lower value 0.994 | locus YJR043C, strain POL32, stronger effect = lower value 0.982
